Results filed as inconclusive are left out. Activity calls are given as the source filed them. Calls come from the whole dose curve; as a rule, active = well fitted curve in the direction sought with a large enough effect; inconclusive = small, poorly fitted or top-dose-only effect, or another doubt; inactive = no such curve, though single readings can be large; an effect the other way counts as inactive or inconclusive. Where a SMILES comes first, the peptide text is derived from it. [ ]: non-standard residue; d: D form. pGlu = O=C1CC[C@@H](C(=O)O)N1
Key:
[1] = qHTS of pediatric cancer cell lines to identify multiple opportunities for drug repurposing: Primary screen for RD cells (AID 1347104);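 note: plate controls were DMSO for no effect and bortezomib for full effect; nearly all actives have a fitted effect of over 55% in size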
Summary of the method: (§1)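 Readout: CellTiter-Glo luminescence, 48 h treatment. Controls DMSO (neutral) and bortezomib 2.3 µM final (positive). Potency and efficacy taken from primary-screen concentration-response curves.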

[2] = qHTS of pediatric cancer cell lines to identify multiple opportunities for drug repurposing: Primary screen for MG 63 (6-TG R) cells (AID 1347105); note: % is set by controls: 0 for no effect and ±100 for the full control effect; nearly all actives have a fitted effect of over 50% in size
Summary of the method: as §1

[3] = qHTS of pediatric cancer cell lines to identify multiple opportunities for drug repurposing: Primary screen for control Hh wild type fibroblast cells (AID 1347106);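 note: series mostly up to about 46 µM; % is set by controls: 0 for no effect and ±100 for the full control effect; a drop in luminescence marks cytotoxicity and a rise apparent proliferation; nearly all actives have a fitted effect of over 55% in size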
Summary of the method: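 Viability after 48 h compound treatment at 37C, 500-1,000 cells/well, read as ATP luminescence with CellTiter-Glo. Primary screens used 11-point (MIPE, 0.78 nM-46 µM) or 8-point (NPC, 0.59 nM-46 µM) final concentrations; follow-up screens used 11-point dilutions.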

[4] = qHTS of pediatric cancer cell lines to identify multiple opportunities for drug repurposing: Primary screen for Rh30 cells (AID 1347107); note: series mostly up to about 46 µM; % is set by controls: 0 for no effect and ±100 for the full control effect; nearly all actives have a fitted effect of over 75% in size
Summary of the method: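 Cells (500-1,000/well) in growth media were settled 5 h at 37 degrees C, then given compounds for 48 h. Viability was read as CellTiter-Glo luminescence. Primary runs used MIPE at 11 points (0.78 nM-46 µM) and NPC at 8 points (0.59 nM-46 µM); follow-ups used 11 points.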

[5] = qHTS of pediatric cancer cell lines to identify multiple opportunities for drug repurposing: Primary screen for Rh41 cells (AID 1347108);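 note: series mostly up to about 46 µM; luminescence drop marks cytotoxic hits; nearly all actives have a fitted effect of over 70% in size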
Summary of the method: as §1

CC(=O)N(CC(O)CO)c1c(I)c(C(=O)NCCO)c(I)c(C(=O)NCC(O)CO)c1I (stereo not given)
inactive: Potency [1] | Potency [2] | Potency [3] | Potency [4] | Potency [5]

CN(C)CCN1CCN(c2cccc(Cl)c2)C1=O
inactive: Potency [1] | Potency [2] | Potency [3] | Potency [4] | Potency [5]

Cc1c(F)cc2c(=O)c(C(=O)O)cn3c2c1CCC3C (stereo not given)
inactive: Potency [1] | Potency [2] | Potency [3] | Potency [4] | Potency [5]

CCOC(=O)NNc1nncc2ccccc12
inactive: Potency [1] | Potency [2] | Potency [3] | Potency [4] | Potency [5]

Cc1c(N)cccc1C(F)(F)F
inactive: Potency [1] | Potency [2] | Potency [3] | Potency [4] | Potency [5]

CCNC(=O)[C@@H]1CCCN1C(=O)[C@H](CCCN=C(N)N)NC(=O)[C@H](CC(C)C)NC(=O)CNC(=O)[C@H](Cc1ccc(O)cc1)NC(=O)[C@H](CO)NC(=O)[C@H](Cc1c[nH]c2ccccc12)NC(=O)[C@H](Cc1cnc[nH]1)NC(=O)[C@@H]1CCC(=O)N1 ([pGlu]HWSYGLRP-NHEt)
inactive: Potency [1] | Potency [2] | Potency [3] | Potency [4] | Potency [5]

N[C@@H](Cc1cc(I)c(O)c(I)c1)C(=O)O
inactive: Potency [1] | Potency [2] | Potency [3] | Potency [4] | Potency [5]

C[C@H]1NCc2cc(-c3ccc4c(=O)c(C(=O)O)cn(C5CC5)c4c3OC(F)F)ccc21
inactive: Potency [1] | Potency [2] | Potency [3] | Potency [4] | Potency [5]

NCC[C@H](O)C(=O)N[C@@H]1C[C@H](N)[C@@H](O[C@H]2O[C@H](CN)[C@@H](O)[C@H](O)[C@@H]2O)[C@H](O)[C@@H]1O[C@H]1O[C@H](CO)[C@@H](O)[C@H](N)[C@@H]1O
inactive: activity change, negative = cytotoxic [1] 8.3% [at 0.597 µM] | activity change, negative = cytotoxic [2] -9.26% [at 0.597 µM] | activity change, negative = cytotoxic [3] -6.47% [at 0.597 µM] | activity change, negative = cytotoxic [4] 20.7% [at 0.597 µM] | activity change, negative = cytotoxic [5] 34.1% [at 0.597 µM]

CNC(=O)c1cnn(-c2nc(N)c3ncn([C@@H]4O[C@H](CO)[C@@H](O)[C@H]4O)c3n2)c1
inactive: Potency [1] | Potency [2] | Potency [3] | Potency [4] | Potency [5]

CN1N=C(C(N)=O)CCC1=O
inactive: Potency [1] | Potency [2] | Potency [3] | Potency [4] | Potency [5]

CCN1CCCC1CN (stereo not given)
inactive: Potency [1] | Potency [2] | Potency [3] | Potency [4] | Potency [5]

CC(=O)OC/C=C(C)/C=C/C=C(C)/C=C/C1=C(C)CCCC1(C)C
inactive: Potency [1] | Potency [2] | Potency [3] | Potency [4] | Potency [5]

O=C(O)[C@H](O)[C@@H](O)[C@H](O[C@@H]1O[C@H](CO)[C@H](O)[C@H](O)[C@H]1O)[C@H](O)CO
inactive: Potency [1] | Potency [2] | Potency [3] | Potency [4] | Potency [5]

CN(C)CCCOC1(Cc2ccccc2)CCCCCC1
inactive: Potency [1] | Potency [2] | Potency [3] | Potency [4] | Potency [5]

CCOC(=O)Oc1ccc(CCNC(=O)[C@H](CCSC)NC(C)=O)cc1OC(=O)OCC
inactive: Potency [1] | Potency [2] | Potency [3] | Potency [4] | Potency [5]

C=CCOc1cc(Cl)ccc1C(=O)NCCN(CC)CC
inactive: Potency [1] | Potency [2] | Potency [3] | Potency [4] | Potency [5]

O=C(C1CCCCC1)N1CC(=O)N2CCCc3ccccc3C2C1 (stereo not given)
inactive: Potency [1] | Potency [2] | Potency [3] | Potency [4] | Potency [5]

CSc1ccc(/C=C2/C(C)=C(CC(=O)O)c3cc(F)ccc32)cc1
inactive: Potency [1] | Potency [2] | Potency [3] | Potency [4] | Potency [5]

COC(=O)C1=C(C)NC(COC(N)=O)=C(C(=O)OC(C)C)C1c1cccc(Cl)c1Cl (stereo not given)
inactive: Potency [1] | Potency [2] | Potency [3] | Potency [4] | Potency [5]

CCNC(=O)NCCCOc1cccc(CN2CCCCC2)c1
inactive: Potency [1] | Potency [2] | Potency [3] | Potency [4] | Potency [5]

C[C@@H]1CCC[C@H](C)N1CCCC(O)(c1ccccc1)c1ccccn1 (stereo not given in full)
inactive: Potency [1] | Potency [2] | Potency [3] | Potency [4] | Potency [5]

CC(C)Cc1ccc(C(C)C(=O)OCc2ccccn2)cc1 (stereo not given)
inactive: Potency [1] | Potency [2] | Potency [3] | Potency [4] | Potency [5]

CCN(CC)CCN
inactive: Potency [1] | Potency [2] | Potency [3] | Potency [4] | Potency [5]

C1N2CN3CN1CN(C2)C3
inactive: Potency [1] | Potency [2] | Potency [3] | Potency [4] | Potency [5]

CCCOc1ccc2c(c1)CC[C@@H]1[C@@H]2CC[C@]2(C)C(OC)CC[C@@H]12 (stereo not given in full)
inactive: Potency [1] | Potency [2] | Potency [3] | Potency [4] | Potency [5]

CNC[C@H](O)[C@@H](O)[C@H](O)[C@H](O)CO
inactive: Potency [1] | Potency [2] | Potency [3] | Potency [4] | Potency [5]

O=C(OCCN1CCOCC1)c1cccnc1Nc1cccc(C(F)(F)F)c1
inactive: Potency [1] | Potency [2] | Potency [3] | Potency [4] | Potency [5]

CCCCNc1ccc(C(=O)OCCN(CC)CC)cc1
inactive: Potency [1] | Potency [2] | Potency [3] | Potency [4] | Potency [5]

CCOC(=O)NNc1ccc(N(CC)CC(C)O)nn1 (stereo not given)
inactive: Potency [1] | Potency [2] | Potency [3] | Potency [4] | Potency [5]

CCCc1c2oc(C(=O)O)cc(=O)c2cc2c(=O)cc(C(=O)O)n(CC)c12
inactive: Potency [1] | Potency [2] | Potency [3] | Potency [4] | Potency [5]

O=c1[nH]c2ccccc2c(=O)n1CCCl
inactive: Potency [1] | Potency [2] | Potency [3] | Potency [4] | Potency [5]

O=C(Oc1ccccc1)c1ccccc1O
inactive: Potency [1] | Potency [2] | Potency [3] | Potency [4] | Potency [5]

Reference: PubChem BioAssay (NCATS)
